Vif-APOBEC3F blk – Vif-A3F binding inhibition; HeLa A3F-eYFP + Vif (tagged APOBEC3F with the HIV-1 protein that degrades it), YFP fluorescence increase; Potency, µM (highest dose often 46.1 µM); actives 0.2% (n = 390,000); AID 602313; note: nearly all actives have a fitted effect of over 65% in size
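HeLa cells stably expressing Vif plus C-terminally eYFP-tagged A3F were seeded, incubated overnight at 37 deg C, dosed with compound, incubated overnight again at 37 deg C. Yellow fluorescence (Ex 488/Em 500-530) reported blocked Vif-mediated A3F-eYFP degradation.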
Giardia killer – kills Giardia lamblia; Giardia lamblia trophozoite viability; activity change, % at 7.66 µM, hits read low; actives 0.15% (n = 340,000); AID 540267; in the data active = activity change below about -80%; inconclusive = between about -30% and that limit;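 note: parasites exposed to compound for two days anaerobically before the ATP read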
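Luminescent ATP signal served as the viability read-out, measured 15-30 min after adding ATP detection reagent to trophozoites that had been incubated with compounds for 48 hrs at 37 deg C anaerobically at 100 cells/well.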
IL1B secr inh – blocks inflammasome-driven IL-1 beta release; activity change, % at 57.5 µM; THP-1 LPS/ATP IL-1B secretion, AlphaLISA, 16 h; active compounds read low; actives 4.7% (n = 360,000); in the data active = activity change below about -50%; inconclusive = mostly about -30% to -49%
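Secreted IL-1B measured by AlphaLISA bead assay after 16 h compound exposure of THP-1 cells; compounds (final up to 57.5 uM) added 1 h before LPS (250 ng/mL) and ATP (1.25 mM) stimulation; lower signal means less secretion.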
MCF10A rereplic – induces DNA re-replication in MCF 10a normal breast cells | MCF 10A DNA re-replication, Hoechst nuclear intensity, 48 h | Potency, µM (titrated, usually from 46.1 µM), actives largely listed as activators | actives 2.9% (n = 350,000); note: nearly all actives have a fitted effect of over 50% in size
Vif-A3G inh – blocks the Vif interaction with human APOBEC3G; actives 0.076% (n = 410,000); AID 602310; Q9HC16; HeLa A3G-eYFP + Vif (tagged APOBEC3G with the HIV-1 protein that degrades it), YFP fluorescence, overnight; Potency, µM (series often up to 46.1 µM), hits mostly inhibitors; note: nearly all actives have a fitted effect of over 60% in size
Target sequence (Q9HC16 whole entry, looked up): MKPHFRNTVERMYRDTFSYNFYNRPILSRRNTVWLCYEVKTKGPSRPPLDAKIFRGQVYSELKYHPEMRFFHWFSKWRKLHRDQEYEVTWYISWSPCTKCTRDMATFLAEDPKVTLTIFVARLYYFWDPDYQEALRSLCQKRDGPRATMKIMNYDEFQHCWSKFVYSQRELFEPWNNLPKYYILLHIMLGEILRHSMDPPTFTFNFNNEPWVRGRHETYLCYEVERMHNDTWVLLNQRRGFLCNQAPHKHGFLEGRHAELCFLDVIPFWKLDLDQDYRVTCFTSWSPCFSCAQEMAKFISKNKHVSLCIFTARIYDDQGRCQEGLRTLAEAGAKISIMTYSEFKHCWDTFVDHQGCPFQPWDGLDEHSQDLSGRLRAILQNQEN
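Read-out is eYFP fluorescence (Ex 488/Em 500-530) from Vif-expressing HeLa A3G-eYFP cells; more signal means A3G escaped Vif-mediated degradation. Cells plated overnight, compound pinned in, incubated overnight at 37 deg C.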
SW480 rerep – DNA re-replication induction in SW480 cells. Potency, µM (highest dose often 46.1 µM), actives largely listed as activators. actives 1.8% (n = 340,000). SW480 DNA re-replication, Hoechst DNA content imaging, 48 h; note: nearly all actives have a fitted effect of over 55% in size
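Image-based read-out: total Hoechst fluorescence of nuclei (405 nm excitation, 500-530 nm emission), with hits raising the fraction of high-intensity nuclei. SW480 colon cells incubated 48 hr with compounds at 37 C.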
Numbers stand for hits; 0 = inactive; ? = inconclusive; - = no result given; [ ] = another dose, or the depositor's remark. An excerpt weighted towards active compounds, which were near 6.9% of everything screened. Unless noted, calls come from the whole dose curve; as a rule, active = well fitted curve in the direction sought with a large enough effect; inconclusive = small, poorly fitted or top-dose-only effect, or another doubt; inactive = no such curve, though single readings can be large; an effect the other way counts as inactive or inconclusive.

SMILES | Vif-APOBEC3F blk | Giardia killer | IL1B secr inh | MCF10A rereplic | Vif-A3G inh | SW480 rerep
CCOC(=O)/C=c1\s/c(=C\c2c(OCC)ccc3ccccc23)c(=O)n1CC(=O)NCC1CCCO1 (stereo not given) | 0 | 0 | 0 | ? | ? | 0
COc1ccc(OC)c(CN2CCCC(C(=O)c3ccccc3SC)C2)c1 (stereo not given) | 0 | 0 | -68 | ? | 0 | ?
Cc1cc(NC(=O)CN(C)CCOc2ccccc2)ccc1Br | 0 | 0 | -52 | ? | 0 | 0
Cc1cccc(C2=NN(c3ccccc3)[C@H](CO)[C@H]2c2ccc(Cl)cc2)c1 | 0 | 0 | 0 | 2.3µM | 0 | 13µM
CSc1ccc(CCNC(=O)C(C)n2c(C)c3cnn(-c4ccccc4)c(=O)c3c2C)cc1 (stereo not given) | 0 | - | - | - | 0 | -
OC[C@@H]1[C@@H](c2ccccc2)C(c2cccc(Cl)c2)=NN1c1ccccc1 | 0 | 0 | ? | ? | 0 | ?
Cc1nc2scc(-c3ccccc3)c2c(=O)n1N=C1C=CC(=O)C=C1 | 0 | 0 | -71 | ? | 0 | ?
CC1CCN(S(=O)(=O)c2ccc3c(c2)N(CC(=O)N2CCN(c4ccccc4)CC2)C(=O)CO3)CC1 | 0 | - | - | - | 0 | -
Cc1ccc(C(=O)/C=C/c2ccc3ncccc3c2)cc1 | 0 | 0 | -58 | 18µM | 0 | ?
C=CC[C@@H](CC(=O)N(CCO)Cc1ccccc1)C(=O)N[C@@H](COC(=O)[C@@H](CC=C)Cc1ccc(F)cc1)Cc1ccccc1 | 0 | 0 | -68 | ? | 0 | 0
CN(C)CCCn1c(N)c(C#N)c2nc3ccccc3nc21 | ? | 0 | - | 18µM | 0 | 18µM
CCCN1CN(c2ccccc2)C(=S)N(c2ccccc2)C1 | 0 | 0 | 0 | 0 | 0 | 3.7µM
Clc1ccc(-c2noc(CSc3nnc(-c4ccncc4)n3-c3ccccc3)n2)cc1 | 0 | 0 | -56 | ? | 0 | ?
COc1ccccc1NNC(=O)c1cc(C(C)(C)C)nn1Cc1ccccc1 | 0 | 0 | -56 | 0 | 0 | 0
CCc1cccc(C)c1Nc1c(-c2cccs2)nc2nc(C)cc(C)n12 | 0 | - | - | - | 0 | -
COc1cccc2c(Nc3ccccc3C)cc(C)nc12 | 0 | 0 | -101 | 0 | 0 | 0
CN1CCN(c2nc3c(=O)[nH]c(N)nc3n2C2OC(CO)C(O)C2O)CC1 (stereo not given) | - | 0 | - | - | 0 | -
Cc1ccnc(NCc2cc(Cl)cc(Cl)c2O)c1 | 0 | - | 0 | - | 0 | -
CN(C)CCCNC(=S)NCC(c1ccc(Cl)cc1Cl)c1c[nH]c2ccccc12 (stereo not given) | 0 | 0 | -104 | ? | 0 | 0
CCN1CCN(C(c2cccs2)C(C)NC(=S)Nc2cccc(C)c2C)CC1 (stereo not given) | 0 | 0 | ? | 0 | 0 | 0
COc1ccc(C(CC(=O)c2ccccc2)CC(=O)c2ccccc2)cc1 | 0 | 0 | 0 | 0 | 0 | 0
CCCSc1nnc(Sc2nnnn2-c2ccccc2)s1 | 0 | 0 | -62.1 | ? | 0 | 6.51µM
COc1ccc(CCNC(=O)c2ccc(Br)cc2)cc1 | 0 | 0 | 0 | 0 | 0 | 0
CC(C)c1ccccc1NC(=O)Cn1c(/C=C/c2ccccc2)nc2ccccc21 | 0 | 0 | 0 | 10µM | 0 | 9.2µM
C#C[C@]1(OC(C)=O)CC[C@H]2[C@@H]3CCC4=C/C(=N/O)CC[C@@H]4[C@H]3CC[C@@]21CC | - | - | - | ? | - | 0
SMILES | Vif-APOBEC3F blk | Giardia killer | IL1B secr inh | MCF10A rereplic | Vif-A3G inh | SW480 rerep
CC(=O)N1CCN(c2ccc(NC(=O)c3ccco3)cc2Cl)CC1 | 0 | 0 | 0 | 0 | 0 | 0
N=c1n(CC(=O)c2ccc(Br)s2)c2ccccc2n1Cc1ccccc1 | 0 | 0 | -104 | ? | 0 | ?
Cc1cccn2c(=O)c3cc(C(=O)NC4CCCC4)c(=N)n(CCCN4CCOCC4)c3nc12 | 0 | 0 | 0 | 0 | 0 | 1.5µM
CC(=O)N1CCN(c2ccc(NC(=O)c3ccc([N+](=O)[O-])o3)cc2Cl)CC1 | 0 | -80.6 | -101.9 | 3.26µM | 0 | ?
Cc1nc2c(sc3nc(N4CCOCC4)c4c(c32)CC(C)(C)OC4)c(-c2ccc(Cl)cc2)c1C(=O)O | 0 | 0 | 0 | 0.46µM | 0 | 5.2µM
CC(C)C(=O)Nc1ccc(/C=C2\C=Cc3ccccc32)cc1 | - | - | - | - | 0 | -
Cc1cccc(NC(=O)c2ccc3c(c2)OCCO3)c1 | 0 | ? | 0 | 0 | 0 | 0
COc1ccccc1CNC(=O)COCc1cc(-c2cccs2)on1 | 0 | - | - | - | 0 | -
COC(=O)[C@@]12C[C@@H](CC(=O)NCc3cccc(C(F)(F)F)c3)C(=O)N(Cc3ccccc3)C1=CCC(C)(C)C2 | - | - | -78 | - | - | -
CC(Cl)C(=O)c1ccc2c(c1)CCN2C(=O)C1CC1 (stereo not given) | 0 | 0 | -62.7 | 0 | 0 | 0
Fc1ccc(-c2cc(-c3nc(-c4ccccc4)no3)[nH]n2)cc1 | 0 | - | - | - | 0 | -
C(=C\CSc1nnnn1-c1ccccc1)/CSc1nnnn1-c1ccccc1 | 0 | 0 | 0 | 0[0.0737 µM] | 0 | 0
C/C(=N\Nc1nc2ccccc2s1)c1ccc(Br)s1 | 0 | 0 | -103 | ? | 0 | 0
O=C1C(=O)N(CNc2cccnc2)c2ccccc21 | 0 | 0 | 0 | 0 | 0 | 0
COCCNC(=O)c1ccc2c(=O)n(CCc3ccccc3)c(SCC(=O)CC(=O)OC)nc2c1 | 0 | - | - | - | 0 | -
CC(=O)N1N=C(c2cccc(O)c2)CC1c1cccs1 (stereo not given) | 0 | 0 | 0 | ? | 0 | 0
CC(C)CCNC(=O)C1CCN(C(=O)c2cc3sccc3n2Cc2ccc(Cl)cc2)CC1 | 0 | - | - | - | 0 | -
Fc1cccc2sc(Nc3nc4cc5c(cc4s3)OCO5)nc12 | ? | 0 | 0 | 10µM | 0 | 0
Cn1cnnc1Sc1nc2ccccc2nc1NS(=O)(=O)c1ccccc1 | ? | 0 | 0 | ? | 0 | 0
Cc1ccc(OCC(=O)Nc2c(Cl)ccc3nsnc23)cc1C | 0 | - | - | - | 0 | -
CCOc1ccc(C(=O)Nc2cccc(-c3nc4cc(Cl)cc(Cl)c4o3)c2)cc1 | 0 | - | - | - | 0 | -
CCc1cccc(NC(=O)CSc2nc3ccsc3c(=O)n2CC)c1 | 0 | - | - | - | 0 | -
COc1ccc(C(=O)/C=C/C(=O)N(Cc2ccccc2)C(C(=O)NC2CCCCC2)c2ccncc2)c(O)c1 (stereo not given) | 0 | 0 | 0 | 0 | 0 | 0
CN1CCC[C@H]1CCNC(=O)c1c(-c2ccsc2)sc2ccccc12 | 0 | 0 | 0 | 0 | 0 | 0
CSc1ccc(CN2CCc3c([nH]c4ccccc34)C2)cc1 | 0 | 0 | -73 | ? | 0 | 0
Cc1ccc(O)c(C2=Nc3ccccc3N=C(c3cccs3)C2)c1 | 0 | 0 | 0 | 21µM | 0 | 0
CC1(Oc2ccc(Cl)cc2)CCN(Cc2ccc(OC(F)(F)F)cc2)C1 (stereo not given) | - | - | -81 | - | 0 | -
CC(C)(C)C(=O)NNC(=O)c1cc(C(C)(C)C)nn1Cc1ccccc1 | 0 | 0 | 0 | 0 | 0 | 0

Compound activity as filed in PubChem BioAssay.
